Measured values as given in PubChem BioAssay (EPA / NIEHS).
Results filed as inconclusive are left out. Activity calls are given as the source filed them. Rule for the calls: active = hit-call score of the fitted dose curve at least 0.9, where 1 is the maximum; inconclusive = response in the unintended direction; inactive = score below 0.9.

experiment: CCTE_Deisenroth_AIME_384WELL_CTox_Inactive: Cytotoxicity Assessment (CTOX) in CCTE's 384-well Estrogen Receptor Transactivation Assay without AIME metabolic competence (metabolism negative), Deisenroth Lab (AID 2284039);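 note: cell viability via live-cell protease substrate cleaved to fluorescent probe; cells exposed 24 h to medium preincubated 2 h with alginate-water beads without S9; loss of fluorescence signal means loss of viability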
Protocol: CCTE_Deisenroth_AIME_384WELL (AIME metabolism assay) is a cell-based, single-readout assay that uses VM7Luc4E2, a human mammary gland/breast cell line, with measurements taken at 24 hour after chemical dosing in a 384-well plate.CCTE_Deisenroth_AIME_384WELL_CTox_Inactive is one of four assay components measured or calculated from the CCTE_Deisenroth_AIME_384WELL assay. It is designed to make measurements of a protease substrate, a type of viability indicator, as detected with substrate cleavage to a fluorescent probe in living cells.CCTE_Deisenroth_AIME_384WELL_CTox_Inactive is a component of the CCTE_Deisenroth_AIME_384WELL assay that measures the effect of retroftting the VM7Luc ERTA assay with the Alginate Immobolization of Metabolic Enzymes (AIME) metabolism method. AIME is optimized to impart phase I hepatic metabolism using phenobarbital/beta-naphthoflavone induced hepatic S9 from male Sprague Dawley rats. Parent chemicals are incubated for 2 hours in the AIME assay prior to transfer to the VM7Luc ERTA assay plate. […] This endpoint evaluates cytotoxicity in metabolism negative mode. Using a type of flourescent probe in VM7Luc cells, loss-of-signal activity can be used to understand loss of viability. This assay endpoint, CCTE_Deisenroth_AIME_384WELL_CTox_Inactive, was analyzed with bidirectional fitting in the ERTA assay.
The AIME procedure consists of a preparative "pre-stamping" step using a barium chloride/poly-L-lysine (PLL) solution followed by "stamping" the lid in alginate-hepatic S9 (metabolism positive) or alginate-water (metabolism negative) to form microspheres. Once stamping is completed, the AIME lids are placed in duplicate microplates (metabolism positive or negative) containing chemical solutions and incubated for two hours to facilitate metabolic reactions. The conditioned medium, containing parent chemical or metabolites, is then transferred to the cell-based VM7Luc Estrogen Receptor Transactivation Assay (ERTA) for 24 hours. A typical experimental design tests a 10-point concentration series (0.002 - 200 uM) for 8 compounds (96-well format)1 or 32 compounds (384-well format)2 in single technical replicate. AIME assay controls include trans-stilbene (bioactivated control) and ethylparaben (bioinactivated control). ERTA assay plate controls include 17-beta estradiol (positive control) and DMSO (solvent control). Experiments typically comprise a minimum of four experimental replicates (n=4).

| Compound | outcome | AC50 |
| --- | --- | --- |
| CC(CCC(=O)O)(c1ccc(O)cc1)c1ccc(O)cc1 | inactive | – |
| CCCCCCCCCC[N+](C)(CCCCCCCCCC)CCC[Si](OC)(OC)OC | – | 100 µM (active) |
| CCCCCC(=O)OCC | – | 19.8 µM (active) |
| O=C(Oc1ccccc1)c1ccccc1O | inactive | – |
| O=c1c(O)c(-c2ccc(O)cc2O)oc2cc(O)cc(O)c12 | – | 146 µM (active) |
| C=C[C@@]1(C)CC(=O)[C@]2(O)[C@@]3(C)[C@@H](O)CCC(C)(C)[C@@H]3[C@H](O)[C@H](OC(C)=O)[C@@]2(C)O1 | inactive | – |
| CCCCCCCCCCCCc1ccc(O)cc1 | – | 86.1 µM (active) |
| CC1=NN(c2ccc(S(=O)(=O)O)cc2)C(=O)C1N=Nc1ccccc1 (configuration not stated) | inactive | – |
| CCC1COC(=O)O1 (configuration not stated) | inactive | – |
| COC(=O)c1ccccc1C | inactive | – |
| CCCCCC[C@@H](O)C/C=C\CCCCCCCC(=O)OCC(O)CO (some centres not stated) | inactive | – |
| CCCCCCCCCC(C)=O | inactive | – |
| O=C(O)c1cc(O)c2ccccc2c1O | – | 56.4 µM (active) |
| Nc1ccc(C(=O)O)cc1 | inactive | – |
| O=S(=O)(O)c1ccc(N=Nc2c(O)ccc3ccccc23)cc1 | – | 72.8 µM (active) |
| CCCCC/C=C\C/C=C\CCCCCCCC(=O)O | inactive | – |

| Compound | outcome | AC50 |
| --- | --- | --- |
| CCCC(CC)c1ccccc1 (configuration not stated) | inactive | – |
| CC(C)c1cc(C(C)C)cc(C(C)C)c1 | inactive | – |
| CC(=O)/C=C/C1C(C)=CCCC1(C)C (configuration not stated) | inactive | – |
| C=C(C)C1CC=C(C)CC1 (configuration not stated) | inactive | – |
| N#Cc1ccc(C(c2ccc(C#N)cc2)n2cncn2)cc1 | inactive | – |
| CCCCCCCCCCCCCCCCCCOS(=O)(=O)O | inactive | – |
| C=C1C[C@H]2[C@@H]3C=C(C)C4=CC(=O)CC[C@]4(C)[C@H]3CC[C@]2(C)[C@@]1(OC(C)=O)C(C)=O | inactive | – |
| O=C(Nc1ccccc1)c1cc(Cl)ccc1O | – | 0.484 µM (active) |
| C/C=C/C=C/CCCCCCCO | – | 151 µM (active) |
| CC(=O)OCc1ccccc1 | inactive | – |
| O=C(O)/C=C/c1ccccc1 | inactive | – |
| O=C(O)CCC(=O)O | inactive | – |
| CCOC(=O)C1=NOC(c2ccccc2)(c2ccccc2)C1 | inactive | – |
| O=C(O)CC(C(=O)O)S(=O)(=O)O (configuration not stated) | inactive | – |
| CC(C)(C)N | inactive | – |
| C[Si](C)(C)N[Si](C)(C)C | inactive | – |
